Screening data deposited in PubChem BioAssay by National Center for Advancing Translational Sciences (NCATS).
Sfp PPTase inh – inhibitors of Bacillus subtilis Sfp phosphopantetheinyl transferase. Q9F4F7. Biochemical Sfp PPTase activity, qHTS. Potency, µM, for the others: largest response in the series, negative = inhibition, hits mostly inhibitors. 3.5% of 310,000 active. AID 1490;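 further: the enzyme is Sfp with the accession as filed and its product quenches rhodamine fluorescence; 0% = enzyme reaction without inhibitor and -100% = no enzyme wells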
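Fluorescence-quenching assay: 15 nM Sfp-PPTase preincubated 15 min at room temperature with compound, then 5 uM rhodamine-CoA and 12.5 uM BHQ-2-labelled YbbR peptide added. Fluorescence (ex 525/em 598 nm) read at start and after 30 min; difference gives rate.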
12-LOX inh – ALOX12 (human) lipoxygenase inhibition. P18054. purified 12hLO, xylenol orange hydroperoxide absorbance. Potency, µM (doses to about 108 µM), inactives show at the top dose activity change, negative = inhibition, most hits filed as inhibitors. 1.1% of 580,000 active; further: on the % scale 0 is the no-effect control and ±100 the full control effect
Target sequence (P18054 whole entry, looked up): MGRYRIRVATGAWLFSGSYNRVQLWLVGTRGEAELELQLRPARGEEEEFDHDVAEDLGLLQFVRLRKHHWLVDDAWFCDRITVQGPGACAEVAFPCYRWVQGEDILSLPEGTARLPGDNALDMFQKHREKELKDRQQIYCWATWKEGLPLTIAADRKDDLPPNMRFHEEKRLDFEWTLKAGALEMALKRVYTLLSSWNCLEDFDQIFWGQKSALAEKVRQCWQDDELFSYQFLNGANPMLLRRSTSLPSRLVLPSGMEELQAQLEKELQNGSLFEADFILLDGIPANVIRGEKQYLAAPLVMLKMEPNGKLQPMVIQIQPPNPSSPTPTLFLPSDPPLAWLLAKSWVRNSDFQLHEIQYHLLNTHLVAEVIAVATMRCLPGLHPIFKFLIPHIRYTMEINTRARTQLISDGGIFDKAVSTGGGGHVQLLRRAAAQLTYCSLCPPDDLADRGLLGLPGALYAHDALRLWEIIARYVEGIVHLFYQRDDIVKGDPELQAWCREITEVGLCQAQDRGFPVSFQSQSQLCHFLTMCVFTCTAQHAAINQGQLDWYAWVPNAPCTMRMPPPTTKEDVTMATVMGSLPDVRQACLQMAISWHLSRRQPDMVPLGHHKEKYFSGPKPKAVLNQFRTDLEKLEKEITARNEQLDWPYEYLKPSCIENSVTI
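Purified human 12hLO at 150 nM in 25 mM Hepes, 0.01% Triton X-100, pH 7.0, preincubated 15 min at room temperature with compound. Reaction started with 40 uM arachidonic acid, 30 min at room temperature. Hydroperoxide measured by Fe-xylenol orange, 573/405 nm absorbance ratio.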
JMJD2A Tudor inh – JMJD2A Tudor domain (human) inhibition; O75164; AlphaScreen JMJD2A-Tudor / H3K4me3 peptide binding; 4.4% of 390,000 active; Potency, µM (highest dose often 114 µM), for the others: top-dose activity change, negative = inhibition, hits mostly inhibitors; further: on the % scale 0 is the no-effect control and ±100 the full control effect; nearly all actives have a fitted effect of over 50% in size
G9a inh – inhibitors of human histone lysine methyltransferase G9a; Q96KQ7; G9a H3K9 monomethylation, AlphaScreen, 2 h; Potency, µM (doses to about 102 µM), without a hit: at the top dose activity, negative = inhibition, hits mostly inhibitors; 8.8% of 350,000 active; further: on the % scale 0 is the no-effect control and ±100 the full control effect; nearly all actives have a fitted effect of over 75% in size
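Step 1: enzyme (final 20 nM) with compound, 15 min RT. Step 2: substrate peptide 500 nM and SAM 20 uM, 2 h RT. Step 3: anti-H3K9me1 antibody and AlphaScreen beads, 10 min, then plate read.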
HP1b binding inh – blocks HP1-beta chromodomain binding to methylated histone tails; P83916; AlphaScreen HP1-beta / biotin-H3K9me3 peptide binding; Potency, µM (doses to about 114 µM), inactives show at the top dose activity change, negative = inhibition, usual class: inhibitors; 0.56% of 390,000 active; AID 540317; further: nearly all actives have a fitted effect of over 70% in size
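AlphaScreen: HP1-beta (50 nM) preformed 30 min with biotin-H3(1-18)K9me3 peptide (50 nM) in PBS pH 7.4, 0.01% Tween-20. Compound added for 30 min at RT, then streptavidin donor/nickel chelate acceptor beads (10 ug/mL) for 30 min.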
BAZ2B inh – blocks human BAZ2B | Q9UIF8 | AlphaScreen BAZ2B-H3K14Ac peptide displacement | Potency, µM (doses to about 114 µM), without a hit: at the top dose activity change, negative = inhibition, usual class: inhibitors | 4.4% of 360,000 active; further: on the % scale 0 is the no-effect control and ±100 the full control effect; nearly all actives have a fitted effect of over 60% in size
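BAZ2B 50 nM plus b-H3(5-23)K14Ac 50 nM, PBS pH 7.4/0.01% Tween-20, 30 min RT; compound added (max 110 uM), 30 min RT; streptavidin donor/Ni-chelate acceptor beads 10 ug/mL final, 20 min dark; AlphaScreen read.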
The depositor's hits bear a star; u = inconclusive; x = not tested or not shown; [ ] = dose if it differs, or a comment. Sampled rows, rich in hits. Any-hit rate of the full collection: about 8.7%. The call rests on the fitted dose curve; in most records, active means well fitted curve in the direction sought with a large enough effect; inconclusive means small, poorly fitted or top-dose-only effect, or another doubt; inactive means no such curve, though single readings can be large; an effect the other way counts as inactive or inconclusive. Potency means the concentration at half of the fitted maximal effect.

SMILES	Sfp PPTase inh	12-LOX inh	JMJD2A Tudor inh	G9a inh	HP1b binding inh	BAZ2B inh
N#Cc1c(-c2ccccc2)nc(SCc2cccc(Cl)c2)[nH]c1=O	1%	40µM*	-21%	2%	1%	-15%
Cc1ccc(C(=O)Nn2c(O)c(C=C3N=c4ccccc4=N3)sc2=S)cc1	50µM*	25%	-26%	7%[59 µM]	16%	-6%
CCn1c(SCc2cccc(C(F)(F)F)c2)nnc1-c1ccco1	-1%	50µM*	-6%	u	13%	5%
CCCCCn1c(=O)[nH]c2cc(C(=O)N3CCN(c4cccc(C)c4)C(C)C3)ccc2c1=O (centres undefined)	x	0%	-16%	-2%[59 µM]	20%	-1%
Cc1ccc(-n2ncc3c(NC4CCCC4)ncnc32)cc1Cl	x	13%	x	x	x	x
O=C(Nc1nc2ccccc2n1CCN1CCCC1)C1CCCCC1	20%	2%	-26%	9%[12.7 µM]	15%	50µM*
O=C1N=C(N2C=CC(=C3C=CNC=C3)C=C2)/C(=C/N=NC(=O)c2ccccc2O)S1	-16%	-13%	u	71µM*	45µM*	50µM*
CS(=O)(=O)NN1C(=O)c2ccccc2NC1c1cccs1 (centres undefined)	20%	-2%	3.5µM*	-34%	8%	12%
N#CC1=C(N)NC(=S)C(C(N)=O)C1c1ccc(Cl)cc1Cl (centres undefined)	8.9µM*	u	u	u	3%	-29%
COCCn1cnnc1CN(C)c1cc(C2CC(O)C2)ncn1 (centres undefined)	x	97%	x	x	x	x
Clc1cccc(CSc2nnc(C3CCCN3)o2)c1 (centres undefined)	x	55%	x	x	x	x
NC(=O)CC[C@@H]1NC(=O)[C@H](Cc2ccc(O)cc2)NC(=O)c2cc([N+](=O)[O-])cc(F)c2OCC[C@@H](C(N)=O)NC1=O	6%	-6%	-25%	u	6%	-11%
CC1(C)CC(=O)C2=C(C1)Nc1ccccc1NC2c1cccc(F)c1 (centres undefined)	10%	11µM*	-8%	x	35%	23%
Nc1ccc2nc(-c3ccccn3)[nH]c2c1	5%	0%	u	u	25%	45µM*
CC(=O)N1CCN(C(=O)C(Cc2ccccc2)NC(=O)c2ccccc2)CC1 (centres undefined)	x	356%	5%	12%[12.7 µM]	41%	-1%
Cc1cccc(-n2cc(CN(C)Cc3nccn3C)c(-c3cccc(F)c3)n2)c1	1%	-20%	40µM*	16µM*	u	u
CN(C)S(=O)(=O)c1ccccc1CNS(=O)(=O)c1ccc2c(c1)CCC2	x	-4%	x	x	x	x
Cc1cc(C)c(C)c(S(=O)(=O)N[C@@H](C)C(=O)OCc2cc(=O)n3cc(Br)ccc3n2)c1C	5%	-7%	-26%	u	17%	50µM*
Cc1nnc(SCc2ccc(Cl)cc2)nc1/C=C/N(C)C	-12%	40µM*	-1%	u	54%	u
Cc1nc2n(n1)C(C(=O)Nc1ccc(C(C)C)cc1)CC(=O)N2 (centres undefined)	x	-18%	x	x	x	x
Cc1noc(C)c1-c1nc(NCCN2CCOCC2)c2ccccc2n1	-29%	56µM*	x	-44%[0.501 µM]	x	x
COC(=O)CSc1nc(N2CCOCC2)c2c(c1C#N)CC(C)(C)OC2	5%	102%	3%	u	35%	u
O=C(CCCc1cn[nH]c1)N1CCCC(CCc2c(F)cccc2F)C1 (centres undefined)	x	59%	x	x	x	x
CC(C)(C)c1ccc(C2C3=C(CCCC3=O)NC3=C2C(=O)c2ccccc23)cc1 (centres undefined)	4%	u	25µM*	40µM*	-27%	u
COc1cccc(/C=N/NC(=O)C(=O)NCc2cccnc2)c1OC	4%	0%	-9%	-9%	4%	-17%
SMILES	Sfp PPTase inh	12-LOX inh	JMJD2A Tudor inh	G9a inh	HP1b binding inh	BAZ2B inh
COc1ccc(NC(=S)NCc2ccc3c(c2)cc(C)n3C)cc1	4%	u	50µM*	40µM*	u	45µM*
COc1ccc(N2CC(O)=C(c3nc(-c4ccc(F)cc4)cs3)C2=N)cc1OC	-11%	-3%	-32%	17%	-6%	-24%
CC(C)NC(=O)CNC(=O)c1nc(-c2cccc3[nH]ccc23)no1	x	2%	x	x	x	x
C=CCn1c(-c2sccc2C)n[nH]c1=S	2%	-29%	7.1µM*	7.9µM*	23%	-4%
O=C(NCCCN1CCCC1=O)c1cc2cc(Cl)ccc2[nH]1	x	2%	x	x	x	x
CC1(C)Nc2cccc3cccc(c23)N1	x	u	-31%	x	-14%	x
COc1ccc(OCC(=O)Nc2ccc3c(c2)nc(CCN2CCOCC2)n3C)cc1	14%	-1%	-20%	56µM*	16%	0%
C/C(=N\Nc1nc2ccccc2s1)c1cccs1	-56%	u	u	-45%[59 µM]	-16%	u
CCOC(=O)c1cc(S(=O)(=O)Nc2ccc(F)c(Cl)c2)[nH]n1	x	21%	x	x	x	x
CCOC(=O)c1c(C)n(-c2ccc(C)cc2)c2ccc(O)c(CN(C)C)c12	u	u	u	45µM*	-8%	u
Cn1cccc1/C=N/N1CCN(Cc2cccc3ccccc23)CC1	u	18µM*	32µM*	25µM*	u	22µM*
Cc1ccc2c(c1)/C(=N/N1C(=O)c3ccccc3C1=O)C(=O)N2	2%	-26%	-4%	-12%[59 µM]	13%	0%
Cc1cccc(NC(=O)CC23CC4CC(CC(C4)C2)C3)c1C	x	-2%	x	x	x	x
COc1ccc(NC(=S)NCc2cccn2C)cc1	u	-3%	-31%	50µM*	-21%	35µM*
CCc1nc(Nc2ccccc2)c2nnn(Cc3ccccc3)c2n1	35µM*	-2%	15%	54%	71%	5%
O=C(O)c1cccc(Nc2ncnc3ccccc23)c1	14%	u	79µM*	-30%[12.7 µM]	26%	u
C[C@@H](C(=O)Nc1ccc2ccccc2c1)[C@H]1C[C@]1(C)[C@H](NS(=O)(=O)c1ccc2ccccc2c1)c1ccccc1	13%	x	x	x	x	x
O=C1c2cccnc2C(=O)N1c1cccc([N+](=O)[O-])c1	10%	0%	u	5%	32%	56µM*
CCCCCOc1ccc(OC(=O)c2ccncc2)cc1	11%	-2%	12%	69%[12.7 µM]	60%	3%
COC(=O)c1ccc(CNC(=O)c2cccc(C)c2C)cc1	x	24%	x	x	x	x
CCNC(=O)C1N(C(C)C)C(=O)C12CCCC2 (centres undefined)	x	2%	x	x	x	x
CC1=C([N+](=O)[O-])C(c2ccccc2)C2=C(N1)c1ccccc1C2=O (centres undefined)	u	u	25µM*	10µM*	u	35µM*
CC1=NN(c2ccccc2)C(=O)C1C=Nc1ccc(N(C)C)cc1 (centres undefined)	u	u	45µM*	x	u	35µM*
CC(=O)Nc1ccc(S(=O)(=O)N2CCN(C(C)CCc3ccccc3)CC2)cc1 (centres undefined)	-13%	5.6µM*	1µM*	7.1µM*	u	50µM*
COCCCn1c(C)cc(C(=O)CN2C(=O)NC(Cc3c[nH]c4ccccc34)C2=O)c1C (centres undefined)	x	0%	x	x	x	x
